An excerpt weighted towards active compounds, which were near 3.5% of everything screened.
BoNT A protease: blocks Botulinum neurotoxin A light chain protease | inhibition, % at 10 µM | multiplex microsphere protease substrate cleavage, flow cytometry | 360,000 tested, 0.17% active; further: plate controls were buffer without enzyme for full effect and enzyme alone for no effect
Anthrax LF inh2: inhibitors of Bacillus anthracis lethal factor protease. P15917. multiplex microsphere protease cleavage assay, LF. inhibition, % at 10 µM. 360,000 tested, 0.12% active; further: plate controls were buffer without enzyme for full effect and enzyme alone for no effect
BJeLR viability: BJeLR cell viability loss; 300,000 tested, 0.17% active; AID 1554; BJeLR (HRASV12) viability, CellTiter-Glo ATP luminescence, 48 h; inhibition, % (no concentration beside the values); in the data active means inhibition above about 50%; inconclusive means no clear call, values can overlap the other calls
Bead autofluor: counter-screen for toxin protease inhibitors: compound fluorescence. compound autofluorescence counterscreen, microsphere flow cytometry; active compounds read high. fluorescence intensity (concentration not given with the values). 360,000 tested, 3.1% active. AID 624483; in the data active means fluorescence intensity above about 16000; inconclusive means no clear call, values can overlap the other calls
BoNT-F LC inh: inhibitors of Botulinum neurotoxin F light chain protease; AID 588497; 360,000 tested, 0.22% active; inhibition, % at 10 µM; Multiplex microsphere protease cleavage assay, flow cytometry; in the data active means inhibition above about 35%, passing the limit was not always enough; inconclusive means no clear call, values can overlap the other calls; further: plate controls were buffer without enzyme for full effect and enzyme alone for no effect
Active calls of the source: *; ? = inconclusive; · = no result shown. Unless noted, no stated cut-off is given here; in the data, active means inhibition above about 30%; inconclusive means no clear call, values can overlap the other calls; inactive means below that.

SMILES	BoNT A protease	Anthrax LF inh2	BJeLR viability	Bead autofluor	BoNT-F LC inh
OC(COCc1ccccc1)Cn1cnc2ccccc21 (stereo not drawn)	?	0.1	0.9	16259*	-1.2
CCN1CCN(C(=O)c2c(-c3c(Cl)cccc3Cl)noc2C)CC1	0.3	1.2	2.9	5579	6.0
O=C1C(=C(I)I)c2ccccc2-c2ccccc21	1.1	-13.8	·	3094	-11.4
CCOC(=O)c1c(/N=C/c2c(O)n(-c3ccc(F)cc3)c(=S)[nH]c2=O)sc2c1CCCC2	101.4*	56.4*	15.4	11434	43.2*
CCC(=O)Nc1cc(OC)cc(OC)c1	-1.9	-10.7	-10.4	6039	-12.6
OC(c1ccc2ccccc2n1)c1c(Cl)cccc1Cl (stereo not drawn)	-0.8	4.9	·	2767	-1.2
N#Cc1ccc(-c2ccc(F)cc2)nc1Oc1ccc(F)cc1	1.7	-2.9	-10.3	21827*	1.4
CCCCN(C=O)c1c(CC)nc2ccc(C(=O)NCCc3ccccn3)cn12	-0.1	-3.4	·	3404	1.7
CCCCOC(=O)CCN1C(=O)/C(=C2\SC(=S)N(CCC(=O)OCCCC)C2=O)SC1=S	30.5*	15.4	4.5	2108	-0.8
CC(C)(C)c1ccc(C(=O)N2CCC(C(=O)NCC3CCCO3)CC2)cc1 (stereo not drawn)	0.6	-2.6	12.6	22225*	1.8
CC(C)(C)c1ccc(S(=O)(=O)NC(=O)C2(C)CCN2C(=O)c2cccc3ccccc23)cc1 (stereo not drawn)	-0.1	1.5	·	3580	1.0
CCOC(=O)C1CCN(C(=O)c2sc3ncnc(N4CCC(C)CC4)c3c2C)CC1	?	-2.2	10.2	16307*	1.9
COc1cc2cc(C(c3nnnn3C3CCCCC3)N(C)C3CCCCC3)c(=O)[nH]c2cc1OC (stereo not drawn)	2.9	1.6	0.0	22356*	3.7
O=C(c1ccc2c3n(nc2c1)-c1ccccc1CO3)N1CCOCC1	0.2	-2.1	56.6*	3551	1.5
CCCCNc1nccnc1-c1cccc(C=O)c1	-0.2	-5.4	·	3971	-0.7
COc1ccc(COC(=O)CCc2c[nH]c3ccccc23)cc1F	-0.1	-3.8	-5.4	5153	2.6
Cn1c(O)c(C=NC2CCCCC2)c(=O)[nH]c1=S	-0.4	-1.0	21.6	2272	0.2
CCn1c(C)nc2cc(-c3nnc(-c4c(-c5ccccc5)noc4C)o3)ccc21	0.1	0.2	3.7	16285*	-0.2
CC(C)Cc1cc(C(=O)NCc2cccnc2)no1	0.4	-10.0	-8.6	5597	10.1
CCCCNC(=O)CCC(=O)Nc1ncc(-c2ccc(C)cc2)n1C	?	0.5	-4.2	20268*	-0.8
C=CCn1c(-c2ccccc2OC)n[nH]c1=S	0.1	-1.5	-5.7	2145	-0.8
COc1cc2[nH]c(=S)n(C3CC3)c(=O)c2cc1OC	-1.2	-4.4	-17.2	4301	-2.1
O=C(NCc1ccc(F)cc1)c1cccc2c1C(=O)c1ccc(N3CCC(Cc4ccccc4)CC3)cc1S2(=O)=O	19.4	33.1*	·	8272	23.4
Cc1ccc2nc(CSc3nnc(-c4ccco4)o3)cc(=O)n2c1	0.3	-4.6	15.3	5877	-5.3
O=C1C(=C(c2ccccc2)N2CCOCC2)Cc2ccccc21	0.1	-1.9	·	3415	-4.6
SMILES	BoNT A protease	Anthrax LF inh2	BJeLR viability	Bead autofluor	BoNT-F LC inh
CCNc1nc(NCC)nc(Nn2cnnc2)n1	-0.4	0.8	-18.0	20282*	0.4
O=C1CC(=O)C(n2cncn2)C(c2cccc(Cl)c2)C1 (stereo not drawn)	3.7	-0.9	5.4	21751*	8.4
CCOc1ccc(-c2csc(C3COc4ccccc4O3)n2)cc1 (stereo not drawn)	0.6	-0.5	·	23266*	-2.8
COCCSc1ccccc1C(=O)NCC1CCCO1 (stereo not drawn)	-0.3	0.7	-7.8	5605	1.7
CCN1CCc2nc(NC(=O)c3ccccc3)sc2C1	9.5	15.4	-12.2	18645*	-1.5
CC1=C(C(=O)N2CCCCCC2)CC(CC(=O)NCCN2CCOCC2)C(=O)N1Cc1ccc(C(C)(C)C)cc1 (stereo not drawn)	0.0	-3.6	·	5530	-7.5
O=C(c1cccc(Oc2c(Cl)cccc2[N+](=O)[O-])c1)N1CCOCC1	-0.5	-3.4	7.1	5481	-1.6
CCOC1=C2[C@H](c3ccccc3F)N(S(=O)(=O)c3ccc(C)cc3)C[C@H]2n2c(=O)n(-c3ccccc3)c(=O)n2C1	-0.5	9.6	·	6126	3.9
O=C1CCCC2=C1C1(CCCC1)N=C(Nc1nc3cc(-c4ccccc4)ccc3o1)N2	0.6	-2.4	·	4592	11.5
CCN(CC)CC(O)CN(c1ccccc1)S(=O)(=O)c1ccc2ccccc2c1 (stereo not drawn)	-2.9	15.0	-2.3	4166	19.4
COc1ccc(NC(=O)CSc2nnc(-c3ccccc3C)n2C)cc1	?	-0.7	-19.0	19446*	1.4
CCOC(=O)N1CCN(c2nnnn2-c2ccccc2)CC1	1.3	2.2	5.2	4219	-15.8
Cc1cc(C)c2[nH]c(=O)c(C(c3nnnn3CC3CCCO3)N3CCC(C)CC3)cc2c1 (stereo not drawn)	?	-1.2	-0.5	26168*	-3.3
CSCCC1NC2(C(=O)Nc3c(Cl)cccc32)[C@@H]2C(=O)N(C3CCCC3)C(=O)[C@H]12 (stereo partly drawn)	1.8	-2.1	-0.5	21812*	2.4
O=C(NCCNC(=O)c1cc(Cl)ccc1Cl)c1cnccn1	-1.1	-5.1	16.1	3992	5.8
COc1ccc(/C=N/NC(=O)c2[nH]c3ccc(Br)cc3c2-c2ccccc2)c(C(=O)O)c1OC	-1.3	-5.4	-3.6	5284	-16.3
O=C(NC1CCCC1)C1C2C=CC(C2)C1C(=O)N1CCOCC1 (stereo not drawn)	?	-1.6	-0.3	21400*	3.4
CCn1c(CSc2nc3ccccc3s2)nnc1SCC(=O)NCC(=O)OC	0.2	-2.8	-5.2	20468*	-0.6
CC1(C)CC(=O)c2cc(C(=O)O)c(=O)n(-c3ccccc3)c2C1	0.3	2.0	28.2	8750	10.1
COC(=O)c1c(O)c2ccccc2[nH]c1=O	7.6	3.5	13.6	19580*	12.2
CN(C)c1ccc(C2NCCS2)cc1 (stereo not drawn)	0.1	-4.0	-7.8	22912*	-2.6
COc1ccc2cc(C(c3nnnn3C3CCCC3)N3CCc4ccccc4C3)c(=O)[nH]c2c1 (stereo not drawn)	1.7	2.5	0.7	9920	-4.2
CC(C)(C)c1cc(C(=S)N2CCN(CCO)CC2)cc(C(C)(C)C)c1O	0.7	-4.2	2.0	23211*	-0.1
O=C(Oc1coc(CSc2nnc(NC(=O)c3cccs3)s2)cc1=O)c1ccccc1	0.9	0.3	0.3	2302	-0.4
CCOC(=O)c1[nH]c(C)c(/C(O)=C2\C(=O)C(=O)N(CCN(C)C)C2c2ccncc2)c1C (stereo not drawn)	0.7	3.3	4.5	2321	7.2
SMILES	BoNT A protease	Anthrax LF inh2	BJeLR viability	Bead autofluor	BoNT-F LC inh
CCOC(=O)CSc1nnc(CNC(=O)c2cc(OCC)c(OCC)c(OCC)c2)n1C	-0.1	1.5	·	23875*	-1.2
COc1cccc(C2CC(c3ccccc3OC)n3ncnc3N2)c1 (stereo not drawn)	-0.2	-5.0	-6.2	5909	5.0
Cn1c(-c2ccc3c(c2)OCO3)cnc1N	1.7	-3.5	3.5	19330*	-9.2
COc1cc(C2NC(=O)NC(C)=C2C(=O)OC(C)(C)C)ccc1OCC(N)=O (stereo not drawn)	?	2.1	2.8	21970*	-7.8
Cc1nc(SCC(=O)NC(C)c2ccccc2)c2oc3ccccc3c2n1 (stereo not drawn)	0.5	-1.6	1.8	19999*	0.6
Cc1ccc(NC(=O)CSc2nnc(C3CC3)n2C)cc1S(=O)(=O)N1CCCCC1	0.1	2.6	·	3726	-10.3
